According to PubChem BioAssay AID1006 (Sanford-Burnham Center for Chemical Genomics, 2008):
Where “and” joins values, the source holds several entries; their conditions need not be identical. Equal values may be shown once. Among all 200,000 compounds or so, about 3,000 (1.5%) were called active.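 How the source made its calls: active means inhibition above about 50% when tested at 10 µM (limit read from the data); inactive means the rest.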 This excerpt belongs to a sample that is enriched for actives.

The compounds below were run against Luciferin 4-monooxygenase (Photinus pyralis) (UniProt P08659) (assay: firefly luciferase enzyme inhibitors, primary screen, artefact control for luciferase-based inhibitor screens, biochemical, luminescence, ATPLite (AID 1006)). Settings: 10 min, at 10 µM, hits give high values.
Luciferin 4-monooxygenase (Photinus pyralis), sequence (P08659 whole entry, looked up): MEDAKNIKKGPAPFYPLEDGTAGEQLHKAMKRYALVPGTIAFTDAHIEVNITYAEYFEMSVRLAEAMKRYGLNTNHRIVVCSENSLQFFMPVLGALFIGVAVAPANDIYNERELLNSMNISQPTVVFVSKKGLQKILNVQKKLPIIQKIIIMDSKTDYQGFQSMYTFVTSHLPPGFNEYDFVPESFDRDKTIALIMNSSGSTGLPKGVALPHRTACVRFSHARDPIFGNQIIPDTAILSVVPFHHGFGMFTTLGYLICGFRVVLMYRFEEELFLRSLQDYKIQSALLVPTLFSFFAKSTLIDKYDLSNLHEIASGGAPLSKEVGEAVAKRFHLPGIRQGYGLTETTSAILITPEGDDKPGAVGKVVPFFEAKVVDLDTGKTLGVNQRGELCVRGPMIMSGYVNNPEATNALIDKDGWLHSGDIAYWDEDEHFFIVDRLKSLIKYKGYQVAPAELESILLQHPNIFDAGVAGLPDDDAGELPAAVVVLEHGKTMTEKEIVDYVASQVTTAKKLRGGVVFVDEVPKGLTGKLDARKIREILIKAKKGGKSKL

inhibition, active:
C/C(=N\Nc1nc2ccccc2[nH]1)c1cccs1 73.6%
CNC(=O)COC(=O)c1cc(-c2ccc(OC)cc2)nc2ccccc12 54.2%
CN1CCN(c2ccc(NC(=O)c3ccc4c(c3)OCCO4)cc2Cl)CC1 51.8%
COc1ccc2nc(N3CCCC(O)C3)c(C#N)cc2c1 (stereo not given) 54.6%
Cc1cccc(/C(N)=N/OC(=O)c2ccccc2Cl)c1 89.7%
O=C1/C(=C/c2cccs2)CCc2ccccc21 76%
COc1ccc(NC(=S)N2N=CCC2c2ccccc2)cc1 (stereo not given) 65.3%
COC(=O)C1C(=O)c2c([nH]c(C(=O)OCCSC)c2C)CC1C (stereo not given) 50.1%
O=c1oc(/C=C/c2ccccc2)nc2ccccc12 80.5%
CCCOc1ccc(C(=O)NCCc2ccccc2)cc1 70.6%
O=C(/C=C/c1ccc(N2CCOCC2)cc1)c1ccccc1 60.8%
CCN(CC)S(=O)(=O)c1cc(C(=O)Nc2ccccn2)ccc1C 58%
COc1cccc(/C=N\NC(=O)C2=NNC(=O)C2C)c1O (stereo not given) 83.5%
N/C(=N\OC(=O)CCC1CCCCC1)c1ccccn1 71.2%
Clc1cccc(N=C2NN=C(c3ccc4c(c3)OCCO4)CS2)c1 51.5%
COc1ccc(C2=NN(c3nc4ccccc4s3)C(=O)C2)cc1 59.7%
S=C(c1ccc(-c2ccccc2)o1)N1CCCCC1 83.4%
O=c1c2ccccc2nc(N/N=C/c2ccccc2)n1O 90.5%
O=C(O)c1ccc(N/N=C/c2cn(-c3ccccc3)nc2-c2cccs2)cc1 92.2%
CCN1C(=O)/C(=C2\SC(N3CCCCC3)=NC2=O)c2ccccc21 50.9%
c1ccc(-c2noc(-c3cccs3)n2)nc1 71.2%

inhibition, inactive:
COc1ccc(-c2csc(Nc3ccccn3)n2)cc1 49.9%
Cc1ccc(C(=O)N/C(=C/c2cccs2)C(=O)NCC2CCCO2)cc1 (stereo not given) 0.4%
CCC(C)N(C)C1CCN(C(=S)Nc2ccc(OC)cc2)CC1 (stereo not given) -0.3%
Cc1cccc(C)c1NC(=O)C1(C)c2cccc[n+]2CC(=O)N1Cc1cccs1 (stereo not given) 0.5%
COc1ccc(/C=C2\CCc3ccccc3C2=O)c(OC)c1OC 1.1%
O=C(N/N=C/c1ccc(OCC2COCCO2)cc1)c1ccc(Br)cc1 (stereo not given) 2.2%
CCOC(=O)C1=C(CC)Nc2ccccc2N=C1N -6.8%
COc1ccc(-c2ccnc(SCC(=O)N3CCOCC3)n2)cc1 -3.4%
COc1ccc(/C=C(/CC(=O)Nc2ccc(C)cc2)c2nc3ccccc3s2)cc1 -7.9%
Cc1cccc2c(=O)n3c(nc12)CCCCC3 -5.2%
O=[N+]([O-])c1ccc2c(c1)C(N1CCOCC1)/C(=C/C1(O)CCCCC1)O2 (stereo not given) 0.2%
COc1ccc(N(CC(=O)NC2CCCC2)C(=O)CS(=O)CC(=O)Nc2ccc3c(c2)OCO3)cc1 (stereo not given) -6.6%
CCCOC(=O)C1=C(C)NC2=C(C(=O)C(C(=O)OC)C(C)C2)C1c1ccc(N(C)C)cc1 (stereo not given) 0.8%
COc1cccc(/C(C)=N/Nc2ncc(Cl)cc2Cl)c1 4.4%
O=C(/C=C/c1ccc2c(c1)OCO2)NCc1cn2cc(Cl)ccc2n1 5.7%
O=C(O)CC/C(=N\NC(=O)c1ccc(F)cc1)c1ccc(Br)cc1 -2.4%
Cc1nn(Cc2ccc(Cl)cc2)c(Cl)c1/C=N/NC(=O)c1cccnc1 -5.5%
CSc1cc(C)[nH]c(=O)n1 0.8%
CC(=O)c1sc(NC(=O)c2cccc3ccccc23)nc1C -4.9%
COc1ccc(NC(=S)N2CCCC(CO)C2)c(OC)c1 (stereo not given) -2.4%
Cn1c(=NC(=O)CSCC(=O)N2CCCCC2)sc2ccccc21 -5%
CCN(C(=O)COC(=O)c1cc(S(=O)(=O)N2CCc3ccccc32)ccc1OC)C1CCS(=O)(=O)C1 (stereo not given) -6.8%
CCCCOc1ccc(-c2nnc(-c3ccco3)o2)cc1 25.4%
CC(C)(C)Cc1nnc(NC(=O)c2cc(-c3ccccc3)nc3ccccc23)s1 -4.3%
O=C1CC(c2c(F)cccc2Cl)C(n2cncn2)C(O)=C1C1NCCc2ccccc21 (stereo not given) -4.6%
COc1ccc(Cn2c(-c3ccc(Cl)cc3)c[n+]3ccccc23)cc1 7.2%
Cn1c(=O)n(Cc2ccco2)c(=N)c2c3c(sc21)CCCC3 -0.5%
CC(Oc1ccc(Br)cc1Br)C(=O)NC1CCCC1 (stereo not given) -6.3%
Cc1cc(C)nc(SCC(=O)N(C)C)n1 -4.6%
CCC(C)c1ccc(NC(=S)NCc2ccccn2)cc1 (stereo not given) -3.2%
CCOc1ccc(/C=N/NC(=O)C(C)Sc2ccccn2)cc1OCC (stereo not given) -6%
O=C(N/N=C/c1coc2ccccc2c1=O)c1cc2ccccc2o1 -6.6%
Cn1c(=NC(=O)CSCC(=O)N2CCOCC2)sc2ccccc21 -1.3%
Cc1nc(N2CCOCC2)sc1C(=O)NN 0.3%
OCCNc1nc2ccccc2[nH]1 -5.9%
N/C(=N\OC(=O)CCc1ccccc1)c1cccnc1 14.6%
COCCn1c(C)cc(C2=NNC(=Nc3ccc(F)cc3)SC2)c1C 17.9%
CN(C)c1nccc(NCc2ccccc2)c1C#N -1.3%
Fc1ccccc1Cc1ccc(Cl)nn1 -5.5%
S=c1[nH]nc(/C=C/c2ccccc2)o1 7.5%
O=C(O)c1ccc2c(c1)C(=O)N(c1ccc(/C=C/C(=O)c3ccccc3)cc1)C2=O -0.5%
Cn1cnnc1SCC(=O)NNC(=O)COc1ccc(Br)cc1 3.3%
COC(=O)C1=C(C)N(C)C(=O)NC1c1ccc([N+](=O)[O-])o1 (stereo not given) -8%
CN(C)C=NC(=O)c1cccn1-c1ncc(C(F)(F)F)cc1Cl -1.5%
Cn1c(=O)c(Sc2ccc(Cl)cc2)c(O)c2ccccc21 -5.7%
COc1ccc(-n2cc(CNC3CCOCC3)c(-c3cccc(F)c3)n2)cc1 -2.3%
CC(C)C(=O)Nc1cccc(C(=O)Nc2ccc3c(c2)OCO3)c1 33%
Nc1nnc(SCC(=O)OCc2ccc(Cl)c(Cl)c2)s1 -3.7%
O=C(NCC1CCCO1)C1CCN(C2CCN(C(=O)C3CCCCC3)CC2)CC1 (stereo not given) -6.8%
COc1cc(/C=N/NC(=O)CCc2n[nH]c(=O)[nH]c2=O)ccc1O -6.6%
Cc1ccc(C)c(Cn2nnc3c(=O)[nH]c(C(=O)Nc4ccc(F)cc4)nc32)c1 -10.1%
C=CCn1c(P(C)(=O)O)nc2ccccc21 -7.9% and -5.5%
CC(=O)Nc1ccc(-c2cn3cccnc3n2)cc1 6.6%
O=C(NCCc1ccccc1)c1ccc(OCCOc2ccccc2)cc1 -1.1%
O=C(Nc1cccc(Cl)c1N1CCOCC1)c1ccc2c(c1)OCCO2 -0.6%
COc1ccc(/C=C/CN2CCCC(C(=O)c3cc(F)ccc3F)C2)cc1 (stereo not given) -1.7%
CCCCOC(=O)c1[nH]c(C)c(C(=O)OC)c1C 15.4%
O=c1c2c(nc3nc[nH]n13)CCC2 -4.1%
COc1ccc(-c2cc(C(=O)n3cnc4ccccc43)c3ccccc3n2)cc1 36.7%
CCCC(=O)N=c1sc2cccc(F)c2n1C 7%
C=CCNc1scc(-c2ccccc2)[n+]1CC=C -5.9%
CCOc1ccc(C(=O)Nc2ccncc2)cc1 11.8%
CCc1nnc(NC(=O)c2cccs2)s1 6.9%
O=C(Oc1cccnc1)c1cc2ccccc2oc1=O -6.1%
Cc1nnc(SC(C(=O)Nc2cc(Cl)cc(Cl)c2)c2ccccc2)[nH]c1=O (stereo not given) -3.6%
COc1ccc(NC(=O)CN2C(=O)CSC2=O)cc1 1.6%
CC(C)N(Cc1ccccc1)C(=O)COC(=O)c1cnccn1 -3.5%
Cc1ccccc1N1C(=O)C(Oc2ccc(Cl)cc2)C1CNCC1CCCO1 (stereo not given) -3.1%
Cc1ccccc1-n1nc(C)c2c1N=C1C(Cl)=CC(Cl)=CN1C2c1ccc(C(=O)O)cc1 (stereo not given) -0.1%
N/C(=N\OC(=O)N1c2ccccc2Sc2ccccc21)c1ccc(Br)cc1 -3.4%
Cc1nc(-c2ccccc2)sc1C(=O)/C=C/N(C)C 10.8%
COc1cccc(/C=N/NC(=O)c2[nH]nc3c2CCc2ccccc2-3)c1O 28.9%
Brc1ccc2nc(N3CCCC3)sc2c1 35.9%
Cc1cccc(NC(=S)N2CCC(O)CC2)c1C -0.2%
Cc1noc(NS(=O)(=O)c2ccc(N/C=C/C(=O)c3ccccc3)cc2)c1C -2.7%
Cc1ccc(Cc2nc(-c3cccc(C)c3)no2)cc1 2.3%
CC(C)(C)C1C/C(=C/c2ccco2)C(=O)/C(=C/c2ccco2)C1 (stereo not given) -5.4%
CCc1nnc(NC(=O)[C@@H](NC(=O)c2cccc(C)c2)C(C)C)s1 -3.8%
CCc1cc2c(=O)c(-c3nc4ccccc4n3C)c(CCCC(=O)O)oc2cc1OC(=O)C(C)(C)C 2.4%
